# According to PubChem BioAssay (NCI):
# The panel holds about 79,000 compounds, 15% with a hit somewhere; the sample as a whole holds those more often. Values without a mark were called inactive. Calls of active or inactive are those of the source. No stated cut-off is given here; in the data, active means growth inhibition above about 70%; inactive means the rest.
# Assay: NCI Yeast Anticancer Drug Screen. Data for the mec2-1 strain (AID 157)
# Conditions: S. cerevisiae mec2-1 strain, at 5.0 µM (retest, dose inferred, filed as 0.5), stronger effect = higher value
# Method in brief: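 Compounds were applied to mec2-1 yeast cells. Their growth was then compared with that of vehicle-treated cultures to give growth inhibition.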
row,Compound,growth inhibition
1,O=C1C(Cl)=C(N2C(=O)CCC2=O)C(=O)c2ccccc21,99% (active)
2,C/C(=N\NC(=S)N1CCCC1)c1nc2ncccc2[nH]1,-3%
3,Clc1ccc(CN2COc3c(cc(Cl)c4cccnc34)C2)cc1Cl,-12%
4,Cc1cc(C)c2c(c1)sc1nncn12,57%
5,O=[N+]([O-])C1=Cc2ccccc2S(=O)(=O)CC1,14%
6,O=C1CNCCCN2CCN(CCCNCC(=O)Nc3ccc(cc3)S(=O)(=O)c3ccc(cc3)NC(=O)CNCCCN3CCN(CCCNCC(=O)Nc4ccc(cc4)S(=O)(=O)c4ccc(cc4)N1)CC3)CC2,-25%
7,O=C(Nc1ccccc1-c1nn(CN2CCNCC2)c(=S)n(CN2CCNCC2)c1=O)C(F)(F)F,0%
8,O=[N+]([O-])c1ccc(/C(=C\c2ccccc2)Cn2ccnc2)cc1,59%
9,Cc1ccc(S(=O)(=O)NNC2Oc3cc4c(cc3C(c3ccccc3O)C2C)OCO4)cc1 (stereo not given),-3%
10,CC1CCC(NCCOC(=O)c2ccc([N+](=O)[O-])cc2)CC1 (stereo not given),1%
11,Oc1cc(F)ccc1-c1ccc(F)cc1,20%
12,CN(C)C(=O)/N=c1\ss/c(=N\C(=S)N(C)C)n1-c1ccccc1,-9%
13,Cn1c(=O)cc[nH]c1=O,0%
14,CCOc1c(N=Nc2ccccc2OC)c(-c2ccccc2)nn1C(N)=S,1%
15,CS(C)=O.[Cl-].[Cl-].[NH-]CC(O)CN(Cc1ccccc1)CC(O)CN.[Pt] (stereo not given),18%
16,Clc1ccc(C2=CCN3CC=C(c4ccc(Cl)cc4)C23)cc1,1%
17,CCOC(=O)C(Cc1cn(S(=O)(=O)c2ccccc2)c2ccccc12)(NC(C)=O)C(=O)OCC,-11%
18,BrCC1(CBr)COC1,5%
19,O=C1CC(O)C=C1Nc1ccc(Cl)cc1 (stereo not given),-3%
20,COc1cc(NCCCCCNC(C)C)c2ncc(C)c(C)c2c1,-4%

row,Compound,growth inhibition
1,Cc1ccc(C(c2ccc(N(C)C)cc2)c2ccc(N(C)C)cc2)cc1,99% (active)
2,COc1ccc(OC)c2c1C=C[C@H](C1(C)SCCS1)C2C(C)=O (stereo not given in full),-4%
3,CCOC(=O)c1cc2c(nc1NCc1ccc(OC)c(OC)c1)/C(=C/c1ccccc1)CCCC2,17%
4,N#Cc1ccccc1[N+](=O)[O-],1%
5,O=C1c2cccc3cc4ccccc4c(c23)C(=O)N1CCCNCCNCCCN1C(=O)c2cccc3cc4ccccc4c(c23)C1=O,96% (active)
6,CC(=O)Oc1ccc(N=[N+]([O-])c2ccc(OC(C)=O)cc2)cc1,13%
7,CCOCCNc1ncnc2c1cnn2C,-4%
8,O=Cc1ccc(-c2nccc3c2[nH]c2ccccc23)o1,15%
9,O=c1oc2ccccc2c(O)c1C1=N/C(=N/N=C/c2ccc(Cl)cc2)SC1,-3%
10,Cc1ccccc1Oc1ccccc1N,-26%
11,CCCCCCC(=O)Nc1ccc(OC(=O)CCCCCC)c(=O)cc1,36%
12,CC(=O)C(C(C)=O)C1C=CC=CC=C1,-42%
13,CC(=O)Nc1ccc(N=C2c3ccccc3-c3ccc(NC(C)=O)cc32)cc1,0%
14,C/C=C1\CC(C)(CC)C(C#N)(C#N)C(N)=C1C#N (stereo not given),-3%
15,Cc1cc(Cc2ccc(Cl)cc2)ccc1O,-8%
16,O=C1C=CC(=O)N1c1ccc(-c2nc3ccccc3o2)cc1,70% (active)
17,CCN(CC)CC(O)c1ccnc2c(O)cccc12 (stereo not given),4%
18,Nc1ccc(O)c2c1C(=O)c1ccccc1C2O (stereo not given),4%
19,CC(=O)OC1CCC2(C)C(CCC3C4=CCC(C5COC(=O)C5)C4(C)CCC32)C1 (stereo not given),17%
20,CCN(CC)CCOc1ccc(NC(=S)Nc2ccc(OCC(C)C)cc2)cc1,29%

# Same assay, conditions: S. cerevisiae mec2-1 strain, at 50.0 µM (retest, dose inferred, filed as 5.0), stronger effect = higher value
row,Compound,growth inhibition
1,O=C1C(Cl)=C(N2C(=O)CCC2=O)C(=O)c2ccccc21,99% (active)
2,C/C(=N\NC(=S)N1CCCC1)c1nc2ncccc2[nH]1,94% (active)
3,Clc1ccc(CN2COc3c(cc(Cl)c4cccnc34)C2)cc1Cl,97% (active)
4,Cc1cc(C)c2c(c1)sc1nncn12,96% (active)
5,O=[N+]([O-])C1=Cc2ccccc2S(=O)(=O)CC1,93% (active)
6,O=C1CNCCCN2CCN(CCCNCC(=O)Nc3ccc(cc3)S(=O)(=O)c3ccc(cc3)NC(=O)CNCCCN3CCN(CCCNCC(=O)Nc4ccc(cc4)S(=O)(=O)c4ccc(cc4)N1)CC3)CC2,99% (active)
7,O=C(Nc1ccccc1-c1nn(CN2CCNCC2)c(=S)n(CN2CCNCC2)c1=O)C(F)(F)F,10%
8,O=[N+]([O-])c1ccc(/C(=C\c2ccccc2)Cn2ccnc2)cc1,85% (active)
9,Cc1ccc(S(=O)(=O)NNC2Oc3cc4c(cc3C(c3ccccc3O)C2C)OCO4)cc1 (stereo not given),98% (active)
10,CC1CCC(NCCOC(=O)c2ccc([N+](=O)[O-])cc2)CC1 (stereo not given),18%
11,Oc1cc(F)ccc1-c1ccc(F)cc1,99% (active)
12,CN(C)C(=O)/N=c1\ss/c(=N\C(=S)N(C)C)n1-c1ccccc1,56%
13,Cn1c(=O)cc[nH]c1=O,-1%
14,CCOc1c(N=Nc2ccccc2OC)c(-c2ccccc2)nn1C(N)=S,35%
15,CS(C)=O.[Cl-].[Cl-].[NH-]CC(O)CN(Cc1ccccc1)CC(O)CN.[Pt] (stereo not given),20%
16,Clc1ccc(C2=CCN3CC=C(c4ccc(Cl)cc4)C23)cc1,42%
17,CCOC(=O)C(Cc1cn(S(=O)(=O)c2ccccc2)c2ccccc12)(NC(C)=O)C(=O)OCC,14%
18,BrCC1(CBr)COC1,64%
19,O=C1CC(O)C=C1Nc1ccc(Cl)cc1 (stereo not given),29%
20,COc1cc(NCCCCCNC(C)C)c2ncc(C)c(C)c2c1,6%

row,Compound,growth inhibition
1,Cc1ccc(C(c2ccc(N(C)C)cc2)c2ccc(N(C)C)cc2)cc1,92% (active)
2,COc1ccc(OC)c2c1C=C[C@H](C1(C)SCCS1)C2C(C)=O (stereo not given in full),88% (active)
3,CCOC(=O)c1cc2c(nc1NCc1ccc(OC)c(OC)c1)/C(=C/c1ccccc1)CCCC2,93% (active)
4,N#Cc1ccccc1[N+](=O)[O-],58%
5,O=C1c2cccc3cc4ccccc4c(c23)C(=O)N1CCCNCCNCCCN1C(=O)c2cccc3cc4ccccc4c(c23)C1=O,98% (active)
6,CC(=O)Oc1ccc(N=[N+]([O-])c2ccc(OC(C)=O)cc2)cc1,40%
7,CCOCCNc1ncnc2c1cnn2C,-3%
8,O=Cc1ccc(-c2nccc3c2[nH]c2ccccc23)o1,17%
9,O=c1oc2ccccc2c(O)c1C1=N/C(=N/N=C/c2ccc(Cl)cc2)SC1,98% (active)
10,Cc1ccccc1Oc1ccccc1N,15%
11,CCCCCCC(=O)Nc1ccc(OC(=O)CCCCCC)c(=O)cc1,100% (active)
12,CC(=O)C(C(C)=O)C1C=CC=CC=C1,87% (active)
13,CC(=O)Nc1ccc(N=C2c3ccccc3-c3ccc(NC(C)=O)cc32)cc1,52%
14,C/C=C1\CC(C)(CC)C(C#N)(C#N)C(N)=C1C#N (stereo not given),0%
15,Cc1cc(Cc2ccc(Cl)cc2)ccc1O,99% (active)
16,O=C1C=CC(=O)N1c1ccc(-c2nc3ccccc3o2)cc1,91% (active)
17,CCN(CC)CC(O)c1ccnc2c(O)cccc12 (stereo not given),40%
18,Nc1ccc(O)c2c1C(=O)c1ccccc1C2O (stereo not given),95% (active)
19,CC(=O)OC1CCC2(C)C(CCC3C4=CCC(C5COC(=O)C5)C4(C)CCC32)C1 (stereo not given),94% (active)
20,CCN(CC)CCOc1ccc(NC(=S)Nc2ccc(OCC(C)C)cc2)cc1,65%
